# ChEMBL document CHEMBL1961873, “Compounds: GSK PKIS; Assays: Nanosyn kinase panel” (2012)
# Assays:
# [1] = molecular target: Protein kinase C gamma type (Homo sapiens) (UniProt P05129); settings: at 1 µM;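 also: each value is an averaged percent inhibition of the enzyme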
# [2] = molecular target: T1, Protein kinase C iota type (Homo sapiens) (UniProt P41743); settings: at 0.1 µM
# T1 sequence (whole entry): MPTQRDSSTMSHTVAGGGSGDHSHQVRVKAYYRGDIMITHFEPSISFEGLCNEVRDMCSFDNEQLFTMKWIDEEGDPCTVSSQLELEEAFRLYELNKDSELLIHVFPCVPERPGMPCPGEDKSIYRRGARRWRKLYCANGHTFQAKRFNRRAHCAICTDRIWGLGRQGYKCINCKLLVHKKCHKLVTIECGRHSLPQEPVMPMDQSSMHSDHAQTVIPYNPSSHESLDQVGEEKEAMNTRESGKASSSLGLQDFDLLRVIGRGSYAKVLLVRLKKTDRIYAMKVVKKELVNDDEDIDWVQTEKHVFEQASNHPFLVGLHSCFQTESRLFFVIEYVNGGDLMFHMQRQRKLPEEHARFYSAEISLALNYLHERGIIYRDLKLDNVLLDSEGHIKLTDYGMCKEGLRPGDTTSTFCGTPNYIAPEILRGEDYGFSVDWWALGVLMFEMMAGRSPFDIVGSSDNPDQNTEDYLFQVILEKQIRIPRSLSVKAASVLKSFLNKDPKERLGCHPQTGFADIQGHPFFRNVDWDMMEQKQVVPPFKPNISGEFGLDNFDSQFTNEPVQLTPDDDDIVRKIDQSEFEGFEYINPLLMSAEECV
# [3] = molecular target: T1, Protein kinase C iota type (Homo sapiens); settings: at 1 µM
# [4] = molecular target: Protein kinase C theta type (Homo sapiens) (UniProt Q04759); settings: at 0.1 µM
# [5] = molecular target: Protein kinase C theta type (Homo sapiens) (UniProt Q04759); settings: at 1 µM
# [6] = molecular target: Protein kinase C beta type (Homo sapiens) (UniProt P05771); settings: at 0.1 µM
# [7] = molecular target: Protein kinase C beta type (Homo sapiens) (UniProt P05771); settings: at 1 µM
# [8] = molecular target: T2, Serine/threonine-protein kinase D1 (Homo sapiens) (UniProt Q15139); settings: at 0.1 µM
# T2 sequence (whole entry): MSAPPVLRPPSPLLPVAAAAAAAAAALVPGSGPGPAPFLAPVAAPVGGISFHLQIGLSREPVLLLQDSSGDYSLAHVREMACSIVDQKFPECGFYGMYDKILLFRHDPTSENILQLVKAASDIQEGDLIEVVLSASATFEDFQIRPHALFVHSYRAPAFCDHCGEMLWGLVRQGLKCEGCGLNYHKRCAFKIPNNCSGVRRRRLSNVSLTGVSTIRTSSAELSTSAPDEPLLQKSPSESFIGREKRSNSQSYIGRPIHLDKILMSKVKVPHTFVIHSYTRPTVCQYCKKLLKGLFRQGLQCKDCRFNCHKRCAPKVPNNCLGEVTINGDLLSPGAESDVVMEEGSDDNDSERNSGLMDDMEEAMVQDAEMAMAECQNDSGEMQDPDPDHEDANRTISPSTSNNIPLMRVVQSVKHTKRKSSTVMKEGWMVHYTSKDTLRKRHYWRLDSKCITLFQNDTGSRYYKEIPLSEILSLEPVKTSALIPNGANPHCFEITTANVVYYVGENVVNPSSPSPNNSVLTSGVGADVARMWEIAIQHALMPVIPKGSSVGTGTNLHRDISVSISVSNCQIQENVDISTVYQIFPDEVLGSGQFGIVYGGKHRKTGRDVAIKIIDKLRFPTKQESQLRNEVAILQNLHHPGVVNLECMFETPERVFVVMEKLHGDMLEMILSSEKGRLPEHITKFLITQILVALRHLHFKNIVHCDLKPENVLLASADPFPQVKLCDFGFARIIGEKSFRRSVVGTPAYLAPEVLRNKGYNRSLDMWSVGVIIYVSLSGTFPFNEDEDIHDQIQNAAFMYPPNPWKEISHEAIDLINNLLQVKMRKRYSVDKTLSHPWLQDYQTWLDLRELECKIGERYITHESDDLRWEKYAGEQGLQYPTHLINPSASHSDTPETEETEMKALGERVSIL
# [9] = molecular target: T2, Serine/threonine-protein kinase D1 (Homo sapiens); settings: at 1 µM
# [10] = molecular target: T3, Serine/threonine-protein kinase D2 (Homo sapiens) (UniProt Q9BZL6); settings: at 0.1 µM
# T3 sequence (whole entry): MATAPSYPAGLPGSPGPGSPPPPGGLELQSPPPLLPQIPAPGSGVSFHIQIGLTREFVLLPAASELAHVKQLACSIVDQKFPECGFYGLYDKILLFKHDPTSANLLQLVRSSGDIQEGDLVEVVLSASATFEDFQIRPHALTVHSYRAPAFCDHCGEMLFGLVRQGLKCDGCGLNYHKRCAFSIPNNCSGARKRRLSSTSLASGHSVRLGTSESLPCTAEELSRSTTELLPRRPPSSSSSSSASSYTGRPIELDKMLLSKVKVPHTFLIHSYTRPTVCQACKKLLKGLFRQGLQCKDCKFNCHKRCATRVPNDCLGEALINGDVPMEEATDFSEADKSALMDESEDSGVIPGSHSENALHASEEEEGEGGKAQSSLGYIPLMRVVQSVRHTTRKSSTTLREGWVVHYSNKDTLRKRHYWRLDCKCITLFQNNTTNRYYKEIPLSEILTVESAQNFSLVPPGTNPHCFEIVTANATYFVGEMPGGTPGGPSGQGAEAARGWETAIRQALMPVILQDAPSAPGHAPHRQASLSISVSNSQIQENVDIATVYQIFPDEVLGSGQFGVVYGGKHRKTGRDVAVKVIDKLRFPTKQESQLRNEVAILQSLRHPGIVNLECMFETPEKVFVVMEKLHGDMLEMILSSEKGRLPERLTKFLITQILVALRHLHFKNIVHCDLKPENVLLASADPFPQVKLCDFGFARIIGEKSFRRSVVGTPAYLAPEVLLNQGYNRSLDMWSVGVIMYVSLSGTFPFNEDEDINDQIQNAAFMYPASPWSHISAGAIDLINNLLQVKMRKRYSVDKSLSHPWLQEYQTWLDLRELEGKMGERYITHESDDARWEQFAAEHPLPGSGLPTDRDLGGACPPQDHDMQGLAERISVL
# [11] = molecular target: T3, Serine/threonine-protein kinase D2 (Homo sapiens); settings: at 1 µM
# [12] = molecular target: T4, Serine/threonine-protein kinase D3 (Homo sapiens) (UniProt O94806); settings: at 0.1 µM
# T4 sequence (whole entry): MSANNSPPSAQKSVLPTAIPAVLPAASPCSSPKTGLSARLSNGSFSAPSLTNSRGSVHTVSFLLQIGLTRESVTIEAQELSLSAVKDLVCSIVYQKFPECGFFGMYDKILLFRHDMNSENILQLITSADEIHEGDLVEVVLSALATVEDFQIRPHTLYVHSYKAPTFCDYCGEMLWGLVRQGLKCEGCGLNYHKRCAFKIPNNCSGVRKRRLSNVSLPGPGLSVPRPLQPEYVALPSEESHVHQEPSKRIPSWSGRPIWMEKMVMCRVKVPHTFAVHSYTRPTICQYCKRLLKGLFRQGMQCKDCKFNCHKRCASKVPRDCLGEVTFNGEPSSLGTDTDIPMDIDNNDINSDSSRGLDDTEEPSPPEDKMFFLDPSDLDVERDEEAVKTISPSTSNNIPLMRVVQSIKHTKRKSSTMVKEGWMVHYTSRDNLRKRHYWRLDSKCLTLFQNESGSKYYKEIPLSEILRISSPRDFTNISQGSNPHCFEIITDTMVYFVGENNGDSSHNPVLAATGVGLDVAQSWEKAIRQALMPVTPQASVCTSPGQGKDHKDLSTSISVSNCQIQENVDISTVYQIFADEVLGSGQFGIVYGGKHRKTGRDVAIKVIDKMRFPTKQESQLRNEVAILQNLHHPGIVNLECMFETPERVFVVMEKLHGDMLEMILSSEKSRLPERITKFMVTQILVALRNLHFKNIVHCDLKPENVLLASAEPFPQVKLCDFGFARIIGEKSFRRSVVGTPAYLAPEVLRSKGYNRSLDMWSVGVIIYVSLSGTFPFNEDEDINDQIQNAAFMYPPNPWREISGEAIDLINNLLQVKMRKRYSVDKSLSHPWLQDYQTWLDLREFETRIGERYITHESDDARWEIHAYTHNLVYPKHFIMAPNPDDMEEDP
# [13] = molecular target: T4, Serine/threonine-protein kinase D3 (Homo sapiens); settings: at 1 µM
# [14] = molecular target: T5, cGMP-dependent protein kinase 1 (Homo sapiens) (UniProt Q13976); settings: at 0.1 µM
# T5 sequence (whole entry): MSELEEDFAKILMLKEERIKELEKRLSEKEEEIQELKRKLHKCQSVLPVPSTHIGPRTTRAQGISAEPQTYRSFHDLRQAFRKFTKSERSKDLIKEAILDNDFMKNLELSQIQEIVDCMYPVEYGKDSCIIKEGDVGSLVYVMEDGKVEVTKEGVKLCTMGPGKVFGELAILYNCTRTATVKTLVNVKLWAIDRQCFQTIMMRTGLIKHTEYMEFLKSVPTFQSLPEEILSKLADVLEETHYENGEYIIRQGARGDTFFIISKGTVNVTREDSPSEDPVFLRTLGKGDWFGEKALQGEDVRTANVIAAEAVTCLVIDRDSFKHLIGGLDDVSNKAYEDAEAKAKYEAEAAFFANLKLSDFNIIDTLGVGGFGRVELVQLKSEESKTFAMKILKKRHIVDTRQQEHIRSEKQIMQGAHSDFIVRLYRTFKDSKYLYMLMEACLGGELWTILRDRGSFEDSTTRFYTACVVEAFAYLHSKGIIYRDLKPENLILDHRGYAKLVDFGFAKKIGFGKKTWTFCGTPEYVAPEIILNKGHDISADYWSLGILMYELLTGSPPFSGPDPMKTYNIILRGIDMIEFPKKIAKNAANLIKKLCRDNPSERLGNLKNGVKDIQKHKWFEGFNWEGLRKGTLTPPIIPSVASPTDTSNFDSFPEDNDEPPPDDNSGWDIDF
# [15] = molecular target: T5, cGMP-dependent protein kinase 1 (Homo sapiens); settings: at 1 µM
# [16] = molecular target: T6, cGMP-dependent protein kinase 2 (Homo sapiens) (UniProt Q13237); settings: at 0.1 µM
# T6 sequence (whole entry): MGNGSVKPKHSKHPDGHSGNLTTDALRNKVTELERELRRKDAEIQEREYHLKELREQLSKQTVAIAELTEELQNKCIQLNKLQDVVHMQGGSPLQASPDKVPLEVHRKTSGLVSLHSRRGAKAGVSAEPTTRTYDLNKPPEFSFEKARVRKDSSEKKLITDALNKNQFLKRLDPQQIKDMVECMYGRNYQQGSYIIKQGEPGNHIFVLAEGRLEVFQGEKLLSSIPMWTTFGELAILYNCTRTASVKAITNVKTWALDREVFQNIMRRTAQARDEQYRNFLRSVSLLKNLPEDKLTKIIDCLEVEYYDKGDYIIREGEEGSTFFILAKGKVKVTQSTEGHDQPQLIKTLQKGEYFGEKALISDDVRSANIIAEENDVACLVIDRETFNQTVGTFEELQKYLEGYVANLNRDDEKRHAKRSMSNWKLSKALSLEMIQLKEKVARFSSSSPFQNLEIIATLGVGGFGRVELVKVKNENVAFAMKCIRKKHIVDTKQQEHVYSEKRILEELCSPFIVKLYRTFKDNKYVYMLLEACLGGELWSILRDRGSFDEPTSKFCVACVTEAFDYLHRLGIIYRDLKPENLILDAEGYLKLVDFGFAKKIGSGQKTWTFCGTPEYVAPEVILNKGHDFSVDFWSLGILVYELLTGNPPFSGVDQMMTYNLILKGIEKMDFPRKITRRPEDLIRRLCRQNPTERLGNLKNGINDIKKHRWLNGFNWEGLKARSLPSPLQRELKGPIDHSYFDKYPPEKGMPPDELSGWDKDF
# [17] = molecular target: T6, cGMP-dependent protein kinase 2 (Homo sapiens); settings: at 1 µM
# [18] = molecular target: T7, cAMP-dependent protein kinase catalytic subunit PRKX (Homo sapiens) (UniProt P51817); settings: at 0.1 µM
# T7 sequence (whole entry): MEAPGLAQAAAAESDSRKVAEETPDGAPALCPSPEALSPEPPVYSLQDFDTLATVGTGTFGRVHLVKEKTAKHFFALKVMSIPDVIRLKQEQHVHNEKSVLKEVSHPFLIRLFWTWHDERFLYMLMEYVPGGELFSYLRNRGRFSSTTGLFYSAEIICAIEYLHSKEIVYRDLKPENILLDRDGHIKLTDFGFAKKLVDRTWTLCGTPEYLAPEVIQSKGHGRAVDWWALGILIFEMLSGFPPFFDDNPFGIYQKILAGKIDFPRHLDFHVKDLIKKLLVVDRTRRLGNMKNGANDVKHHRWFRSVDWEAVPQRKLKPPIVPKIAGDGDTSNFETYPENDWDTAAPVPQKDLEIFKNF
# [19] = molecular target: T7, cAMP-dependent protein kinase catalytic subunit PRKX (Homo sapiens); settings: at 1 µM
# [20] = molecular target: Rho-associated protein kinase 1 (Homo sapiens) (UniProt Q13464); settings: at 0.1 µM;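 also: values are mean percent inhibition of ROCK1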
# Sequence of Rho-associated protein kinase 1 (Homo sapiens) (Q13464 2-1354 limits assumed): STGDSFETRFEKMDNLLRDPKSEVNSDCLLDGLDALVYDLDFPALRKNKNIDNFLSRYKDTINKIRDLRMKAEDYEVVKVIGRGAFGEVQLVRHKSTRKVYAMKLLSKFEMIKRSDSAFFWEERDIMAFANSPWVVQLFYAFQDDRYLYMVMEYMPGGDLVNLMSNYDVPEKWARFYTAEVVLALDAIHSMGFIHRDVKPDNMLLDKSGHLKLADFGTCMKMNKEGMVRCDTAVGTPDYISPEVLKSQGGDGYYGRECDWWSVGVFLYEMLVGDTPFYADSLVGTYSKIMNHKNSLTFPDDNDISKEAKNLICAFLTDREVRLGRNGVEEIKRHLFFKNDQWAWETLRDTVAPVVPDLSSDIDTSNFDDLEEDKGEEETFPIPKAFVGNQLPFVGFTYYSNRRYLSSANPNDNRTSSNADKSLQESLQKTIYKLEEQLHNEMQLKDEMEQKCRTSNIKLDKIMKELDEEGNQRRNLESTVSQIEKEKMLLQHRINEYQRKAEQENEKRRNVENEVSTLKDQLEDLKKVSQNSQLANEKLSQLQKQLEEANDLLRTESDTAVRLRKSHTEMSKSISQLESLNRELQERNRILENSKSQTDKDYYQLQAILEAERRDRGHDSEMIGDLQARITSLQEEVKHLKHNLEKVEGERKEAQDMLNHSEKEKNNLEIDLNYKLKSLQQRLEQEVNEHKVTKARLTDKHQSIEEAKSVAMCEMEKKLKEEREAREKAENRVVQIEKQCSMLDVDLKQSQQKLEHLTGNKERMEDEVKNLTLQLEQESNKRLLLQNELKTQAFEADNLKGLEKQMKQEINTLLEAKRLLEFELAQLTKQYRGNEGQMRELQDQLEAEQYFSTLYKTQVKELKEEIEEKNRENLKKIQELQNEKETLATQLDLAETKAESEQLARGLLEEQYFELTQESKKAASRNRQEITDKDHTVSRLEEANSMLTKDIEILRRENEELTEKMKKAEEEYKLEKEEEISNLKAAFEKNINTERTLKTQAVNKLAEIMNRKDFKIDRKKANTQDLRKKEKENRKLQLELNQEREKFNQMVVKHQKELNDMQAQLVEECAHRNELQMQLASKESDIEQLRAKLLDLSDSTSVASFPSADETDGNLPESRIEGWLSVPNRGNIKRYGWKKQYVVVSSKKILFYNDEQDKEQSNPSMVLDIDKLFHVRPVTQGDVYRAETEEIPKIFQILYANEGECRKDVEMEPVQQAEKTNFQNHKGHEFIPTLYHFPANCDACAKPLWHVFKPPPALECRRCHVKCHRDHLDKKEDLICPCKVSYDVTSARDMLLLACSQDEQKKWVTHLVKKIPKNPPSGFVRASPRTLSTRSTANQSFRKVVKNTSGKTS
# Sequence of Protein kinase C beta type (Homo sapiens) (P05771 2-671 limits assumed): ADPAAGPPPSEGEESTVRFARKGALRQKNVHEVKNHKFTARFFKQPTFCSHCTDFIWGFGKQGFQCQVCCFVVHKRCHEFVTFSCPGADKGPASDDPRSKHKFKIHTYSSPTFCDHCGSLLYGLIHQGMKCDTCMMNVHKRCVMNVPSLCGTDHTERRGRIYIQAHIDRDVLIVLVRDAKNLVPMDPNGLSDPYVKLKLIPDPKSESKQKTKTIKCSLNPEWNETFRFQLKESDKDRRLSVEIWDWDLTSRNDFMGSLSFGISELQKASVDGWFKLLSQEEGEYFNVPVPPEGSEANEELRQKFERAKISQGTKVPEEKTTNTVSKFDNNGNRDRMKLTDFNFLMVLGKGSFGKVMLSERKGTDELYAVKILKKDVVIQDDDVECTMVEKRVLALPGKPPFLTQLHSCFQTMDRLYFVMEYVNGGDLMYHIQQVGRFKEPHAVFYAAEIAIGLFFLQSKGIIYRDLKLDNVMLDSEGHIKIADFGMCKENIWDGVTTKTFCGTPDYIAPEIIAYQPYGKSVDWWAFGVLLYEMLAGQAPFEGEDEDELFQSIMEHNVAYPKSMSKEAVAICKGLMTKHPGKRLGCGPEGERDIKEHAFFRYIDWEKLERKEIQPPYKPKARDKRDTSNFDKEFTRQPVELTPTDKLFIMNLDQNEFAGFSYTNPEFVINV
# Sequence of Protein kinase C theta type (Homo sapiens) (Q04759 whole entry, looked up): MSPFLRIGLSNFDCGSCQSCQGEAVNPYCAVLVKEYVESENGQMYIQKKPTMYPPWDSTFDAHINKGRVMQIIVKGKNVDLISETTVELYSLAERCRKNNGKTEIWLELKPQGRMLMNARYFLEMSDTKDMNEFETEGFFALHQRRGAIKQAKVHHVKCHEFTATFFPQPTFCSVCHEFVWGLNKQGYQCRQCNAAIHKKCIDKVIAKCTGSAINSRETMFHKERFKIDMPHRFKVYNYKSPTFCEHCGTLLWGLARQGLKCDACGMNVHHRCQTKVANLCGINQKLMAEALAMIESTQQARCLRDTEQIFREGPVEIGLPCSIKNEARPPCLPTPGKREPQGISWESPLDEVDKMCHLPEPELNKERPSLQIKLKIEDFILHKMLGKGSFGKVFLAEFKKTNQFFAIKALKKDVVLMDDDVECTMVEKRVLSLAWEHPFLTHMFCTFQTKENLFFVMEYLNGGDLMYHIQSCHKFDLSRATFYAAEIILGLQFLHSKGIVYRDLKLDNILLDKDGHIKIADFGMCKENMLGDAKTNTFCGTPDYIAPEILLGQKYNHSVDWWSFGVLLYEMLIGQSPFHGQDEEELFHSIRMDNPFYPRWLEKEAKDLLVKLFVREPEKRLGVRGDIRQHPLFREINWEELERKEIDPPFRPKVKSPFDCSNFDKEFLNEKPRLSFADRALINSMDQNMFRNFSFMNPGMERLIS
compound,measurement,setting,value
CN(c1ccc(NC(=O)Nc2c(Cl)cccc2Cl)cc1)c1ccnc(Nc2cccc(CS(C)(=O)=O)c2)n1,inhibition,[1],6.65%
same,inhibition,[2],1.27%
same,inhibition,[3],1.5%
same,inhibition,[4],2.22%
same,inhibition,[5],3.24%
same,inhibition,[6],0.41%
same,inhibition,[7],3.24%
same,inhibition,[8],2.4%
same,inhibition,[9],1.18%
same,inhibition,[10],0.57%
same,inhibition,[11],2%
same,inhibition,[12],1.3%
same,inhibition,[13],0.38%
same,inhibition,[14],3.11%
same,inhibition,[15],3.77%
same,inhibition,[16],1.9%
same,inhibition,[17],3.22%
same,inhibition,[18],1.96%
same,inhibition,[19],3.64%
same,inhibition,[20],0.85%
